Our source for the max response, Potency and outcome values is PubChem BioAssay (NCATS).

The structures appear in SMILES notation. Results filed as inconclusive are left out. Values without a mark were called inactive. Calls of active or inactive are those of the source. Calls follow the shape of the dose curve; as a rule, active = well fitted inhibition curve with a large enough effect; inconclusive = small, poorly fitted or top-dose-only effect; inactive = flat fitted curve, though single readings scatter.
% is scaled to controls: 0 for no effect and ±100 for the full control effect; potency is read from the fitted curve at half-maximal effect.

This experiment relates to CRL-7250. Put plainly: Cytotoxic Profiling of Annotated Libraries Using Quantitative High-Throughput Screening (AID 1296008). Also: nearly all actives have a fitted effect of over 60% in size. As to conditions: Five cell lines viability, CellTiter-Glo ATP luminescence, 48-72 h; max response: stronger effect = lower value. Put shortly: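 Compounds were pin-transferred onto cells and incubated 48 or 72 hr at 37 degree Celsius, 95% humidity. CellTiter-Glo was added, plates sat 10 min at room temperature, then ATP-coupled luminescence was imaged as the viability read-out.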
(In general: In ATP-based viability assays light output follows the ATP content of the culture.)
Turning to `Cc1c(Cl)cccc1S(=O)(=O)Nc1nc(NCCc2ccccc2)nc2c1CN(Cc1ccccc1)CC2`, the max response is 4.69%. As for `CCCn1ncc(CN2CCCC(C(=O)c3cccc(OC(C)C)c3)C2)c1C` (configuration not stated), the max response is -26.8%. Consider `CCOC(=O)c1ccc(OCCC2CCN(c3ccc(C)nn3)CC2)cc1`, for which the max response was -21.9%. Consider `COC(=O)CC(O)CC(O)/C=C/c1c(C)ccc2c1C(OC(C)=O)CC(C)C2` (configuration not stated), for which the Potency was 4.04 µM (active). As for `CCN1C(C)(C)CC(Oc2ccc(C(=O)Nc3ccc(NC(=O)Nc4cc(C(C)(C)C)on4)cc3)nc2)CC1(C)C`, the max response is -1.6%. For `O=C(Nc1nc2ccc([N+](=O)[O-])cc2s1)C1CCCCC1`, the max response was -7.28%.

For `Cc1onc(-c2ccccc2)c1C(=O)N1CCN(c2ccc([N+](=O)[O-])cc2Cl)CC1`, the max response is -3.78%. Same read-out and setting: to `CCC(C)C(=O)O[C@H]1[C@H](O)[C@@]2(COC(C)=O)C(CC1(C)C)C1=CCC3[C@@]4(C)CC[C@H](O[C@@H]5O[C@H](C(=O)O)[C@@H](O)[C@H](O)[C@H]5O)[C@@](C)(CO)C4CC[C@@]3(C)[C@]1(C)C[C@@H]2O` (some centres not stated) belongs 4.21%. Take `CN(C)C(CCOc1cccc2ccccc12)c1ccccc1` (configuration not stated): the max response is -16.3%. The same measure, in the same setting: the same measure for `Nc1c(S(=O)(=O)c2ccccc2)c2nc3ccccc3nc2n1-c1ccc(F)cc1`: 2.31%; for `CC(C)(O)C1CC(=O)C2(C)C(CCC3(C)C(c4ccoc4)OC(=O)C4OC432)C12CCC(=O)OC2` (configuration not stated): -9.62%; for `C=CC(C)(C)c1[nH]c2ccccc2c1C[C@@H]1NC(=O)[C@H](C)NC1=O`: -22.2%.

On to `C=C1/C(=C/C=C2\CCC[C@]3(C)[C@@H]([C@H](C)/C=C/[C@@H](C)C(C)C)CC[C@@H]23)C[C@@H](O)C[C@@H]1O`, for which the max response is 1.9%.

Consider `O=C(NCCCN1CCOCC1)c1cnn2c(-c3ccccc3)cc(-c3ccccc3)nc12`, for which the max response is -7.62%. Take `CC(=O)O[C@@H]1[C@@H](O)[C@H](O[C@@H]2[C@@H](O)[C@@H](O)[C@H](O[C@H]3[C@H](O[C@H]4[C@H](O[C@H]5CC[C@@]6(C)C(CC[C@]7(C)C6CC=C6[C@@H]8CC(C)(C)CC[C@]8(C(=O)O)CC[C@]67C)[C@]5(C)CO)O[C@H](CO)[C@@H](O)[C@@H]4O)OC[C@@H](O)[C@@H]3O)O[C@H]2C)OC[C@H]1O` (some centres not stated): the max response is -25.8%.

On to `Cc1nnc(-c2ccc(-c3ccc(C(=O)Nc4ccc(O)c(N5CCN(C)CC5)c4)cc3)c(C)c2)o1`, for which the max response is 3.58%. Regarding `C/C(=C/C=C\C=C\Cc1cnco1)[C@@H](O)C(C)(C)C(N)=O`, the max response was 0.0485%. Take `C=C1CC[C@H]2C(=C)CC[C@H]3C(=C)C(=O)O[C@@H]3[C@@H]12`: the max response was -11.6%.

In the case of `COc1cc(C(=O)NC(=S)Nc2cccc(NC(=O)c3ccccc3)c2)cc(OC)c1OC`, the max response is -13%. As for `COc1ccc(NC(=O)c2ccc(-c3ccc(C(=N)N)cc3C)cc2)cc1N1CCN(C)CC1`, the max response is 4.07%.

Regarding `OC1(CN2CCC(COc3noc4cccc(O[C@@H]5CCOC5)c34)CC2)CCOCC1`, the max response was -0.0295%. Same read-out and setting: to `Cc1cc(OCCCS(C)(=O)=O)cc(C)c1-c1cccc(COc2ccc3c(c2)OCC3CC(=O)O)c1` (configuration not stated) belongs -4.99%. Regarding `COc1ccc(S(=O)(=O)Nc2c(C)cc(C)cc2C)cc1`, the call was inactive. With `CC(C)C[C@@H](C(=O)N[C@@H](Cc1ccc(OCc2ccccc2)cc1)C(=O)NC(C)(C)C)N(C)Cc1ccc(C(C)(C)C)cc1`, the max response was -7.62%.

Regarding `O=C(NCCCCN1CCN(c2cccc(Cl)c2Cl)CC1)c1cc2ccccc2s1`, the max response is -20.7%. Same read-out and setting: to `O=C(NS(=O)(=O)c1ccc(Br)s1)c1ccc(Cl)cc1Cl` belongs -22.3%; to `Cc1cc(C(=O)Cn2cc(C#N)ccc2=O)c(C)n1Cc1ccccc1`, -5.73%. Consider `CCCCCCCOc1cc2c(cc1/C(C)=C/c1ccc(C(=O)O)cc1)C(C)(C)CCS2(=O)=O`, for which the compound was classed as inactive. As to `CN(C)C(=O)C(=O)c1cn(C)c2cc(Cl)c(C(=O)N3CCC(Cc4ccc(F)cc4)CC3)cc12`, the max response was -5.29%. As for `CC(=O)NC(C)c1cnc(-c2cnc(Oc3ccc(OC(C)C)cc3)s2)s1` (configuration not stated), the max response was -17.1%. For `C/C=C/CCC1Cc2cc(O)c(CCCC)c(O)c2C(=O)O1` (configuration not stated), the compound was classed as inactive. As to `Cc1noc(C)c1-c1cc(O)cc(C(O)c2ccccc2)c1` (configuration not stated), the Potency was 7.31 µM (active).
